Compound activity: PubChem BioAssay, National Center for Advancing Translational Sciences (NCATS)
Hits are enriched below; roughly 1.2% of the tested compounds scored in any of these assays.
PKM2 act = increases activity of human pyruvate kinase M2; 0.34% of 260,000 active; Potency, µM (top dose mostly 57.5 µM), for inactives: at the top dose activation, usual class: activators; purified PKM2, Kinase-Glo ATP luminescence, activation; response scale: 0% is enzyme alone, no compound; also: potency is read from the fitted curve at half-maximal effect; nearly all actives have a fitted effect of over 55% in size
Target sequence (P14618 whole entry, looked up): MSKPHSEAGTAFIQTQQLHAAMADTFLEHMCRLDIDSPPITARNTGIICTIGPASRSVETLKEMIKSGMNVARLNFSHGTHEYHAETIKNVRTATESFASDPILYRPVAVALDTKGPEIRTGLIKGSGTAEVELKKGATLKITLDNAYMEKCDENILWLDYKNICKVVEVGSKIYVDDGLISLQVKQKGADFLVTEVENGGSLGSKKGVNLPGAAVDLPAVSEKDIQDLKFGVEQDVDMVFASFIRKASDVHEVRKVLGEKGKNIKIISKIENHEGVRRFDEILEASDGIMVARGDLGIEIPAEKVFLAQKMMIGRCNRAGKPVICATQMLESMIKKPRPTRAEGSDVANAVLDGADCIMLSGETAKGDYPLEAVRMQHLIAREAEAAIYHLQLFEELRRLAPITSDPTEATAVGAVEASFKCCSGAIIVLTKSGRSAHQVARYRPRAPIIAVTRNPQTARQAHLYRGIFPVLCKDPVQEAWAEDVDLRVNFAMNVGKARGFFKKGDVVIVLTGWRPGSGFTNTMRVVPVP
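Purified hPK-M2 (>95%) run at intermediate activity with 0.1 mM ADP and 0.5 mM PEP in 50 mM imidazole pH 7.2, KCl, MgCl2; 1 h room temperature. ATP formed read by Kinase-Glo luminescence; normalized to uninhibited and no-enzyme controls.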
GALK inh = blocks human galactokinase activity. Potency, µM (highest dose often 57.5 µM), inactives show at the top dose activity change, negative = inhibition, actives largely listed as inhibitors. Purified GALK, Kinase-Glo residual ATP luminescence. P51570. 0.007% of 270,000 active; also: potency is read from the fitted curve at half-maximal effect
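Human GALK (5 nM) with 35 uM ATP and 100 uM galactose in 20 mM HEPES pH 8.0, 5 mM MgCl2, 60 mM NaCl, 1 mM DTT, 0.01% BSA. After 1 h at room temperature, leftover ATP was read by Kinase-Glo Plus luminescence.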
TrxR1 inh = inhibitors of rat thioredoxin reductase 1; recombinant rTrxR1, NADPH fluorescence consumption, selenite substrate; O89049; Potency, µM (series often up to 114 µM), without a hit: at the highest dose activity change, negative = inhibition, hits mostly inhibitors; 1% of 390,000 active; also: potency is read from the fitted curve at half-maximal effect; nearly all actives have a fitted effect of over 65% in size
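Rat TrxR1 (90 nM in the dispensed reagent) was pre-reduced with 400 uM NADPH for 5 min at room temperature, then incubated with compound for 15 min. After 400 uM selenite was added, NADPH fluorescence (Ex 340/Em 450 nm) was followed for 8 min.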
PI4K2A block = blocks human PI4K2A kinase activity | Q9BTU6 | purified PI4K2A, ADP-Glo luminescence, 1 h; stronger effect = lower value | activity change, negative = inhibition, % at 76.9 µM | 0.13% of 420,000 active | AID 1346378; in the data active = activity change below about -50%; inconclusive = mostly about -30% to -49%;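 also: -100% = wells without enzyme as full effect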
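ADP-Glo luminescence measured ADP generated by PI4K2A enzyme (4 ug/mL before mixing) with 1.2 mM PI substrate (pre-mix) and 300 microM ATP (pre-mix). Tris pH7.5 buffer with MgCl2, Triton X-100; 1 h reaction at ambient temperature.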
TrxR1 substrate = substrates of rat thioredoxin reductase 1. O89049. purified TrxR1 substrate turnover, NADPH consumption readout. Potency, µM (highest dose often 114 µM), without a hit: at the highest dose activity change, negative = substrate turnover. 0.01% of 390,000 active; also: potency is read from the fitted curve at half-maximal effect; nearly all actives have a fitted effect of over 50% in size
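Rat TrxR1, dispensed at 90 nM, was prereduced with 400 uM NADPH (final) for 5 min at ~22 deg C, then incubated with compound 15 min before 400 uM selenite. A first-read NADPH fluorescence drop versus no-compound background flagged substrates.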
Starred values were filed as active, the others as inactive; ? = inconclusive; . = no result given; ! = not confirmed by another sample; [ ] = dose if it differs, or a comment. Unless noted, calls follow the shape of the dose curve; as a rule, active = well fitted curve in the direction sought with a large enough effect; inconclusive = small, poorly fitted or top-dose-only effect, or another doubt; inactive = no such curve, though single readings can be large; an effect the other way counts as inactive or inconclusive. Unless noted, % is scaled to controls: 0 for no effect and ±100 for the full control effect.

SMILES	PKM2 act	GALK inh	TrxR1 inh	PI4K2A block	TrxR1 substrate
CC(=O)OCON[N+]([O-])=NC(C)C	.	.	16µM*!	.	4%
Cc1ccc(/C(C#N)=C\c2ccc(N3CCOCC3)o2)cc1	2.8µM*	-1%	2.2µM*	0	-2%
N#CC(C#N)=C1C=CC=CN1/C(=C\c1ccco1)C(=O)c1ccc(Cl)cc1	24%	-3%	0.5µM*	8	-10%
COC(=O)N1C(=O)[C@@](c2ccccc2)(C2CCCC2)N1C(=O)OC	-12%	.	8.9µM*	7	-6%
Cc1cc2c(cc1C)N(C(=O)CCl)CCN2C(=O)CCl	.	.	1.1µM*	8	2%[57.1 µM]
Cn1nnc2c(NCc3c(F)cccc3F)ncnc21	.	.	12%[57.1 µM]	-6	0%[57.1 µM]
COc1ccc(C(=O)Oc2cc(-c3ccc4c(c3)OCO4)cc(=O)c3c(C)oc(C)c23)cc1	.	.	?	-4	3%
O=C(CSc1nc2ccccc2n1Cc1ccccc1Cl)NN=C/C(Br)=C/c1ccccc1	.	.	.	-1	.
c1cncc(CSc2nnc3ccc(-c4cccs4)nn23)c1	25µM*	0%	29%	-1	7%
CC(C)C[C@@H]1[C@H](c2ccccc2)OC(=O)N1CCCN1CCCCCC1	.	.	.	2	.
CCN(CC)S(=O)(=O)c1ccc(C(=O)NCCN2C(=O)S/C(=C\c3cccnc3)C2=O)cc1	24%	-6%	-16%	0	-9%
COC(=O)C[C@@H]1CC[C@H]2[C@@H](COc3ccc(NC(=O)c4ccc(C(F)(F)F)cc4)cc3C(=O)N2C)O1	.	.	.	-1	.
COc1ccc2nc3oc(C(=O)N4CCN(c5cc(C)ccc5C)CC4)cc3cc2c1	.	.	25%	-1	11%
CCc1cccc(NC(=O)c2coc(=O)c3ccccc23)c1	.	.	18%	1	-5%
O=C1CN(CC(=O)N2CCCCC2)c2ccccc2O1	-1%	0%	25µM*	1	0%
Cn1c(=O)n(C)c2cc(NC(=O)CCl)ccc21	-7%	-1%	50µM*	4	1%
C=CCCC1(CCC)C(=O)/C(=C(\O)c2ccccc2)C(=O)C(CCC)=C1OC (stereo unspecified)	.	.	.	-3	.
CN(C)c1ccc(C=c2c3cc([N+](=O)[O-])ccc3n3c2cc(-c2ccccc2)[n+]3C)cc1	.	.	40µM*	-51*	-19%
Cc1ccnc(Sc2ccc([N+](=O)[O-])cc2[N+](=O)[O-])n1	3%	-3%	20µM*	24	6%
CS(=O)(=O)c1nc(S(=O)(=O)c2ccc(Cl)cc2)c(N2CCC(C(N)=O)CC2)s1	.	4%	32µM*	-3	-11%
O=C(Nc1ccccc1C(F)(F)F)OCCN1C(=O)CCC12CCC(c1ccccc1)CC2 (stereo unspecified)	.	.	.	-1	.
O=C(/C=C/c1ccco1)Nc1ccc2nn(-c3ccccc3)nc2c1	21%	0%	56µM*	-3	-5%
CCCN1C(=O)/C(=c2\sc3nc(=O)c(Cc4ccc(C)cc4)nn3c2=O)c2ccccc21	3%	3%	?	2	-7%
Cc1c(CCNC(=O)c2c(F)cccc2F)sc2nc(-c3ccc(F)cc3)nn12	.	.	20%[57.1 µM]	-1	0%[57.1 µM]
COc1cc2c(NC3CCN(C)CC3)nc(N3CCCN(C)CC3)nc2cc1OCC1CCCNC1 (stereo unspecified)	.	.	32µM*	.	58%
SMILES	PKM2 act	GALK inh	TrxR1 inh	PI4K2A block	TrxR1 substrate
CC(=O)c1cccc(OCc2cc(C(=O)N(C)Cc3ccc(C)o3)no2)c1	18%	3%	3.5µM*	4	-3%
CC(C)(C)OC(=O)N1CCN(/[N+]([O-])=N/Oc2ccc([N+](=O)[O-])cc2[N+](=O)[O-])CC1	.	.	?	.	15%
Cn1c(Cl)nc2ccccc21	5%	0%	7%	0	-3%
COCc1[nH]c(=S)c(C#N)cc1C(=O)OC	-2%	4%	14µM*	-5	1%[57.1 µM]
COc1ccc(NC(=O)C(C)n2nc(-c3cc(C)ccc3C)c3c(c2=O)CCCC3)cc1 (stereo unspecified)	.	.	13%	-3	-1%
CC(c1ccccc1)N1CCN(C(=O)CCl)CC1 (stereo unspecified)	1%	0%	16µM*	2	3%
O=C1CC(Sc2ncccn2)C(=O)N1c1ccccc1 (stereo unspecified)	-2%	1%	-17%	0	-5%
COc1cc(-c2nc3sccn3c2Nc2c(C)cccc2C)ccc1O	.	.	16µM*	-4	-5%
CCCCCS(=O)(=O)c1oc(-c2cccs2)nc1S(=O)(=O)c1ccc(C)cc1	.	.	1.6µM*	8	7%
[O-]/[N+](=C\c1ccncc1)c1ccc(Br)cc1	27%	.	35µM*	15	-5%
O=C(CSc1nnc(-c2cccnc2)s1)Nc1ccccc1	14µM*	16%	19%	-1	6%
O=S(=O)(c1ccccc1Cl)N1CCN(c2nc(-c3cccs3)nc3ccccc23)CC1	.	.	3%	.	4%
CCn1c(=O)c([N+](=O)[O-])c(Cl)c2ccccc21	3%	-3%	2.5µM*	7	5%
Cc1ccc(NC2CNC(=O)NC2=O)cc1C (stereo unspecified)	.	.	8%[2.29 µM]	1	-6%[57.1 µM]
Nc1nc(-c2ccccc2)c(CCCOc2ccc(NC(=O)CBr)cc2)c(=O)[nH]1	.	.	45µM*	-10	-5%
CN(C)C=Nc1c(Br)cc(Br)c2nonc12	3%	-1%	-6%[57.1 µM]	-56*	-4%[57.1 µM]
Cc1oc(-c2ccc(Cl)cc2)nc1CS(=O)CC(=O)NCc1ccccc1 (stereo unspecified)	.	-2%	?	-1	-9%
Oc1cc(NCCN2CCOCC2)cc2cccnc12	.	.	11µM*	?	0%
COc1ccc(-c2cc(C(F)(F)F)n3ncc(C(=O)NCC4CCCO4)c3n2)cc1 (stereo unspecified)	2%	-4%	7%[57.1 µM]	-7	40%[57.1 µM]
Cc1ccc(S(=O)(=O)N2CCN(C(=O)/C=C/c3ccco3)CC2)cc1	2%	-1%	8%[57.1 µM]	0	6%[57.1 µM]
O=C(CC(c1ccco1)S(=O)(=O)c1ccccc1)c1ccc(F)cc1 (stereo unspecified)	29%	-1%	50µM*	1	8%
